Results filed as inconclusive are left out. Active and inactive are the calls of the source. Unless noted, calls come from the whole dose curve; as a rule, active = well fitted curve in the direction sought with a large enough effect in the repeat runs; inconclusive = weak or mixed curves; inactive = no such curve, though single readings can be large; an effect the other way counts as inactive or inconclusive.
Columns and labels:
[1] = qHTS assay to identify small molecule agonists of the peroxisome proliferator-activated receptor delta (PPARd) signaling pathway - cell viability counter screen (AID 743211); note: nearly all actives have a fitted effect of over 55% in size; note: potency is the fitted concentration of half-maximal effect
Procedure, shortened: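 In the same wells used for beta-lactamase reporter measurement, cytotoxicity is scored by CellTiter-Glo. HEK293H PPARd-bla cells receive compound for 17 h at 37C following a 5 h settling period.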

[2] = target: Peroxisome proliferator-activated receptor delta (Homo sapiens) (UniProt Q03181); assay: qHTS assay to identify small molecule agonists of the peroxisome proliferator-activated receptor delta (PPARd) signaling pathway (AID 743212; calls by dose curve; note: % is set by controls: 0 for no effect and ±100 for the full control effect)
Sequence of Peroxisome proliferator-activated receptor delta (Homo sapiens) (Q03181 whole entry, looked up): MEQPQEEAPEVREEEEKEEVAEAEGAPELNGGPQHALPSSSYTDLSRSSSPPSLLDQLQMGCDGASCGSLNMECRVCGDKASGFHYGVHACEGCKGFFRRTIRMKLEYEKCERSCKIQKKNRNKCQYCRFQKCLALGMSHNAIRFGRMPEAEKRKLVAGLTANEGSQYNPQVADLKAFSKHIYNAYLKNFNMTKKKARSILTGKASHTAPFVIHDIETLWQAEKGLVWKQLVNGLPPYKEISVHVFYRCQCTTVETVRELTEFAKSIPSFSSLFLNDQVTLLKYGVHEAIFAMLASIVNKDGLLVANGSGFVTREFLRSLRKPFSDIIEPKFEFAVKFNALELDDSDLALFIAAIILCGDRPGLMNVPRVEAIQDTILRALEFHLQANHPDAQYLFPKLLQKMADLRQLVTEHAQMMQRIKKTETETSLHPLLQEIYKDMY
Procedure, shortened: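 GeneBLAzer PPARd UAS-bla HEK293H cells (beta-lactamase reporter under UAS control), plated and rested 5 h at 37 C, then exposed to compounds in DMSO at 37 C; LiveBLAzer B/G FRET substrate added, 2 h room temperature, fluorescence read.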

[3] = qHTS assay to identify small molecule antagonists of the peroxisome proliferator-activated receptor delta (PPARd) signaling pathway - cell viability counter screen (AID 743213); note: nearly all actives have a fitted effect of over 50% in size; note: potency is the fitted concentration of half-maximal effect
Procedure, shortened: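 HEK293H PPARd UAS-bla cells, 5 h pre-incubation, compound + L165041 300 nM final, 17 h 37 C; B/G FRET substrate 2 h RT; then CellTiter-Glo 30 min RT, luminescence.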

[4] = target: Peroxisome proliferator-activated receptor delta (Homo sapiens) (UniProt Q03181); assay: qHTS assay to identify small molecule antagonists of the peroxisome proliferator-activated receptor delta (PPARd) signaling pathway (AID 743215; active = well fitted inhibition curve with a large enough effect in the signal ratio in the repeat runs, not every such curve was filed as active; the % refers to the signal ratio;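 note: cells stimulated with agonist L165041 at 300 nM final during compound exposure; series mostly up to about 62 µM; % is set by controls: 0 for no effect and ±100 for the full control effect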)
Procedure, shortened: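 Read-out is beta-lactamase FRET fluorescence, measured 2 h after substrate addition at room temperature. Beforehand, UAS-bla HEK293H cells carrying the PPARd reporter were exposed to compounds with L165041 at 300 nM final for 17 h at 37 C.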

[5] = qHTS assay to identify small molecule antagonists of the farnesoid-X-receptor (FXR) signaling pathway - cell viability counter screen (AID 743221; active = well fitted cell-killing curve with a large enough effect in the repeat runs, not every such curve was filed as active; note: nearly all actives have a fitted effect of over 50% in size; note: potency is the fitted concentration of half-maximal effect)
Procedure, shortened: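 Here viability was scored by luminescence after CellTiter-Glo addition to wells already read for beta-lactamase. Prior treatment: compound plus CDCA (50 uM final), 16 h, 37 C, HEK 293T FXR-bla cells.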

[6] = target: Vitamin D3 receptor (Homo sapiens) (UniProt P11473); assay: qHTS assay to identify small molecule agonists of the vitamin D receptor (VDR) signaling pathway (AID 743222; calls by dose curve; note: % is set by controls: 0 for no effect and ±100 for the full control effect)
Sequence of Vitamin D3 receptor (Homo sapiens) (P11473 whole entry, looked up): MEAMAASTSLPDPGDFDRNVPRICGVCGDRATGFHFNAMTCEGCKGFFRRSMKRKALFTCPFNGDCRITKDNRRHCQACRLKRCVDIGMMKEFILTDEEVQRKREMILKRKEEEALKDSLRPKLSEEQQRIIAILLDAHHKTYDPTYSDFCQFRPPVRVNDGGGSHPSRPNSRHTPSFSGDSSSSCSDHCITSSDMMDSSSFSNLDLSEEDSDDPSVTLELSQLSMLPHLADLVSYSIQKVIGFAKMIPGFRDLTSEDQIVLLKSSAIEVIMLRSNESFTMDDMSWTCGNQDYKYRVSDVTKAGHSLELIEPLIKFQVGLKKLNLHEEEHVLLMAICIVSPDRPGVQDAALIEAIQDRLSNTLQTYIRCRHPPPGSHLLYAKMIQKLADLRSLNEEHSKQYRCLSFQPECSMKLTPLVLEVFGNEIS
Procedure, shortened: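 VDR-bla cells, 2,000/well; 4 h preincubation 37C; cpd (DMSO) 16 h; LiveBLAzer B/G substrate 2 h RT; fluorescence intensity read.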

[7] = target: Vitamin D3 receptor (Homo sapiens) (UniProt P11473); assay: qHTS assay to identify small molecule antagonists of the vitamin D receptor (VDR) signaling pathway (AID 743223; active = well fitted inhibition curve with a large enough effect in the signal ratio in the repeat runs, not every such curve was filed as active; the % refers to the signal ratio; note: % is set by controls: 0 for no effect and ±100 for the full control effect)
Procedure, shortened: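 Inhibition of agonist-driven VDR signalling is scored in VDR-bla cells: 3 nM final 1alpha,25-dihydroxyvitamin D3 plus compound, 16 h at 37C, then beta-lactamase detection by FRET substrate fluorescence after 2 h.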

[8] = qHTS assay to identify small molecule agonists of the vitamin D receptor (VDR) signaling pathway - cell viability counter screen (AID 743224); note: series mostly up to about 63 µM; % is set by controls: 0 for no effect and ±100 for the full control effect; nearly all actives have a fitted effect of over 50% in size
Procedure, shortened: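 Luminescence from CellTiter-Glo, read after 30 min at room temperature, reports viability of VDR-bla cells treated with compounds for 16 h at 37C in the wells used for the beta-lactamase FRET read.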

[9] = qHTS assay to identify small molecule antagonists of the vitamin D receptor (VDR) signaling pathway - cell viability counter screen (AID 743225); note: % is set by controls: 0 for no effect and ±100 for the full control effect; nearly all actives have a fitted effect of over 50% in size
Procedure, shortened: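 Compounds were pinned onto VDR-bla HEK 293T cells together with 1-alpha,25-dihydroxyvitamin D3 at 3 nM final. After 16 h at 37C and 5% CO2 plus the reporter readout, cell viability was measured by CellTiter-Glo luminescence (30 min, room temperature).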

[10] = qHTS assay to identify small molecule agonists of the NFkB signaling pathway - cell viability counter screen (AID 1159515; calls by dose curve; note: series mostly up to about 61 µM; % is set by controls: 0 for no effect and ±100 for the full control effect; nearly all actives have a fitted effect of over 55% in size)
Procedure, shortened: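 Luminescence from CellTiter-Glo (30 min, room temperature) gives viability, measured in the same wells as the beta-lactamase reporter read. Cells were NFkB-bla ME-180, 2,000 per well, treated 5 hr with compounds.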

[11] = qHTS assay to identify small molecule agonists of the endoplasmic reticulum stress response signaling pathway (AID 1159516; active = well fitted activation curve with a large enough effect in the signal ratio in the repeat runs, not every such curve was filed as active; the % refers to the signal ratio; note: % is set by controls: 0 for no effect and ±100 for the full control effect)
Procedure, shortened: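 Read-out is beta-lactamase cleavage of a FRET substrate (405 nm excitation; 460 and 530 nm emissions) in ESRE-bla HeLa cells after a 5 hr compound exposure at 37 C. Substrate incubation ran 2 hr at room temperature.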

[12] = qHTS assay to identify small molecule antagonists of the retinoid-related orphan receptor gamma (ROR-gamma) signaling pathway - cell viability counter screen (AID 1159520)
Procedure, shortened: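 Tet-on ROR gamma CHO cells (1,000/well) were plated 4 hr, given compounds in DMSO for 2 hr at 37 C, then induced with 1 uM final doxycycline for 16 hr. Viability was read as ATP by CellTiter-Glo luminescence after 30 min.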

[13] = target: Nuclear receptor ROR-gamma (Homo sapiens) (UniProt P51449); assay: qHTS assay to identify small molecule antagonists of the retinoid-related orphan receptor gamma (ROR-gamma) signaling pathway (AID 1159521; note: nearly all actives have a fitted effect of over 50% in size; note: potency is the fitted concentration of half-maximal effect)
Procedure, shortened: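 Test compounds were applied to Tet-on RORγ CHO cells 2 h ahead of doxycycline hyclate (1 uM final). Luciferase reporter activity was quantified by luminescence after 16 h at 37 C and 5% CO2.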

[14] = qHTS assay to identify small molecule agonists of the AP-1 signaling pathway (AID 1159526; calls by dose curve; note: % is set by controls: 0 for no effect and ±100 for the full control effect)
[15] = target: Retinoic acid receptor RXR-alpha (Homo sapiens) (UniProt P19793); assay: qHTS assay to identify small molecule agonists of the RXR signaling pathway (AID 1159527; calls by dose curve; note: % is set by controls: 0 for no effect and ±100 for the full control effect; nearly all actives have a fitted effect of over 35% in size)
Sequence of Retinoic acid receptor RXR-alpha (Homo sapiens) (P19793 whole entry, looked up): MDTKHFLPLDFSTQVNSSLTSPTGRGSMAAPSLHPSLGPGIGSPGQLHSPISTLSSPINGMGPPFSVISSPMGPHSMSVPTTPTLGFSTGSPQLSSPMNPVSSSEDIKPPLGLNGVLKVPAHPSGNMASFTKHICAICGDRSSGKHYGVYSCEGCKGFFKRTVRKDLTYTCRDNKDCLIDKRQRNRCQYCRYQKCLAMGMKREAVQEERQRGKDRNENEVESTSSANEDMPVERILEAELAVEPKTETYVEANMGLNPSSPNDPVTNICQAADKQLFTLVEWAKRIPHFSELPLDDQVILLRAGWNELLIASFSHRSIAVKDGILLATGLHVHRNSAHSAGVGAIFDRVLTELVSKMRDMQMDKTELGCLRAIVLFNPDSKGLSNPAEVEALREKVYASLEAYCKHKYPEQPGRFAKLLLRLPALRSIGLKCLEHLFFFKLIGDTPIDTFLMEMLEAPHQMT
Procedure, shortened: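 Using 9-cis retinoic acid as the reference agonist, chemicals were tested in HEK 293T cells […] for 16 hr; substrate loading lasted 2 hr at room temperature.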

[16] = target: Bile acid receptor (Homo sapiens) (UniProt Q96RI1); assay: qHTS assay to identify small molecule antagonists of the farnesoid-X-receptor (FXR) signaling pathway (AID 743217; active = well fitted inhibition curve with a large enough effect in the signal ratio in the repeat runs, not every such curve was filed as active; the % refers to the signal ratio; note: % is set by controls: 0 for no effect and ±100 for the full control effect)
Sequence of Bile acid receptor (Homo sapiens) (Q96RI1 whole entry, looked up): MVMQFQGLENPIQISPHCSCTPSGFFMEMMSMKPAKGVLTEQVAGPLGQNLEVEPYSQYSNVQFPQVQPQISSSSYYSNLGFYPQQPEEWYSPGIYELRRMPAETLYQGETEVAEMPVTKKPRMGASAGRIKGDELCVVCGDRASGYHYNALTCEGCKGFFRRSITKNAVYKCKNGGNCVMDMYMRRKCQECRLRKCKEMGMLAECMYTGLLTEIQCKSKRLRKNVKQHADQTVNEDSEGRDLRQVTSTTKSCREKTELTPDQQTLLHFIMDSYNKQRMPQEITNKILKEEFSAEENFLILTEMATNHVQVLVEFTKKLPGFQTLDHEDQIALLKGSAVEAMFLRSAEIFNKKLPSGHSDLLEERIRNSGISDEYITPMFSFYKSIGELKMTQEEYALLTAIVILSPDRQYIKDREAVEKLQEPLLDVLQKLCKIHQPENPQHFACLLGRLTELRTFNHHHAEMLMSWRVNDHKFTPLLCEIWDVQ
Procedure, shortened: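 HEK 293T FXR-UAS-bla, 5000 cells/well; compound + CDCA 50 uM final; 16 h, 37 °C; B/G FRET substrate 2 h RT; fluorescence.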

[17] = qHTS assay to identify small molecule agonists of the farnesoid-X-receptor (FXR) signaling pathway - cell viability counter screen (AID 743218); note: nearly all actives have a fitted effect of over 45% in size; note: potency is the fitted concentration of half-maximal effect
Procedure, shortened: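 HEK 293T FXR-bla cells; 5 h pre-incubation, 16 h compound exposure at 37 C; LiveBLAzer substrate 2 h RT, then CellTiter-Glo 30 min RT, luminescence.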

[18] = target: Bile acid receptor (Homo sapiens) (UniProt Q96RI1); assay: qHTS assay to identify small molecule agonists of the farnesoid-X-receptor (FXR) signaling pathway (AID 743220; active = well fitted activation curve with a large enough effect in the signal ratio in the repeat runs, not every such curve was filed as active; the % refers to the signal ratio; note: % is set by controls: 0 for no effect and ±100 for the full control effect)
Procedure, shortened: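 Beta-lactamase reporter under UAS control in GeneBLAzer FXR HEK 293T cells (5000/well) measured with LiveBLAzer FRET substrate after 2 h at room temperature. Compound exposure lasted 16 h at 37C.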

[19] = qHTS assay to identify small molecule agonists of the AP-1 signaling pathway - cell viability counter screen (AID 1159525; calls by dose curve; note: nearly all actives have a fitted effect of over 55% in size)
Procedure, shortened: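 ME-180 AP-1-bla, 2500 cells/well, Opti-MEM + 0.5% dialyzed FBS; overnight 37 °C; cpd 15-pt titration, 5 h 37 °C; CellTiter-Glo 30 min RT; luminescence read; normalised to TOAB and DMSO controls.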

O=C(O)[C@H](O)[C@@H](O)[C@H](O[C@@H]1O[C@H](CO)[C@H](O)[C@H](O)[C@H]1O)[C@H](O)CO
inactive: Potency [1] | Potency [2] | Potency [3] | Potency [4] | Potency [5] | Potency [6] | Potency [7] | Potency [8] | Potency [9] | Potency [10] | Potency [11] | Potency [12] | Potency [13] | Potency [14] | Potency [15]

CCN1C(=O)c2ccccc2C1Nc1ccc(OCCN2CCCCC2)cc1 (centres undefined)
inactive: Potency [1] | Potency [16] | Potency [17] | Potency [18] | Potency [5] | Potency [6] | Potency [7] | Potency [8] | Potency [9] | Potency [10] | Potency [11] | Potency [12] | Potency [19] | Potency [14] | Potency [15]

CCCCCC/C=C\CCCCCCCC(=O)O
inactive: Potency [1] | Potency [3] | Potency [4] | Potency [17] | Potency [5] | Potency [6] | Potency [7] | Potency [8] | Potency [10] | Potency [11] | Potency [12] | Potency [13]

O=C(O)O
active: Potency [13] 2.96 µM
inactive: activation [2] -0.685% [at 5.95 µM] | viability change, negative = cytotoxic [17] 5.67% [at 5.95 µM] | activity change, negative = cytotoxicity [5] -10.5% [at 5.95 µM] | activity change, negative = inhibition [7] 0.752% [at 6.95 µM] | viability change, negative = cytotoxic [9] -0.215% [at 6.95 µM] | activity, negative = cytotoxic [10] -3.19% [at 6.95 µM] | activation [11] -2.74% [at 6.95 µM] | activity, negative = cytotoxicity [12] 0.616% [at 8.39 µM] | viability change, negative = cytotoxic [19] -29.9% [at 6.97 µM]

O=C(Oc1ccccc1)Oc1ccccc1
inactive: Potency [1] | Potency [2] | Potency [4] | Potency [16] | Potency [5] | Potency [6] | Potency [7] | Potency [8] | Potency [9] | Potency [10] | Potency [11] | Potency [12] | Potency [13] | Potency [19] | Potency [14]

Nc1ccc(Oc2ccc(Cl)cc2)cc1
inactive: Potency [2] | Potency [3] | Potency [4] | Potency [16] | Potency [17] | Potency [5] | Potency [7] | Potency [8] | Potency [9] | Potency [10] | Potency [11] | Potency [12] | Potency [13] | Potency [19] | Potency [14]

CCO[Si](OCC)(OCC)OCC
inactive: Potency [1] | Potency [3] | Potency [17] | Potency [5] | Potency [6] | Potency [7] | Potency [8] | Potency [9] | Potency [10] | Potency [11] | Potency [12] | Potency [13] | Potency [19] | Potency [14]

COc1ccc2cc1Oc1ccc(cc1)C[C@H]1c3c(cc4c(c3Oc3cc5c(cc3OC)CCN(C)[C@@H]5C2)OCO4)CCN1C
active: Potency [1] 29.8 µM | Potency [3] 13.3 µM | Potency [17] 18.8 µM | Potency [5] 29.8 µM
inactive: Potency [6] | Potency [10] | Potency [11] | Potency [19]

S=C([S-])NCCNC(=S)[S-].S=C([S-])NCCNC(=S)[S-].[Mn+2].[Zn+2]
inactive: Potency [1] | Potency [3] | Potency [5] | Potency [6] | Potency [9] | Potency [10] | Potency [11] | Potency [19]

CCCCCCCC/C=C\CCCCCCCCN
inactive: Potency [1] | Potency [2] | Potency [17] | Potency [5] | Potency [6] | Potency [10] | Potency [11] | Potency [13] | Potency [19] | Potency [14] | Potency [15]

CC1(C)[C@@H](O)CC[C@]2(C)[C@H]3C(=O)C=C4[C@@H]5C[C@@](C)(C(=O)O)CC[C@]5(C)CC[C@@]4(C)[C@]3(C)CC[C@@H]12
active: Potency [1] 38.5 µM
inactive: Potency [9] | Potency [10] | Potency [11] | Potency [13] | Potency [15]

C=CC(=O)OCCOC(=O)C=C
inactive: Potency [3] | Potency [5] | Potency [7] | Potency [8] | Potency [9] | Potency [10] | Potency [11] | Potency [12] | Potency [19] | Potency [14]

Source: PubChem BioAssay (Tox21)
